Records with an inconclusive call do not appear. The source made the active and inactive calls. Rule for the calls: active = hit-call score of the fitted dose curve at least 0.9, where 1 is the maximum; inconclusive = response in the unintended direction; inactive = score below 0.9.

One experiment deals with Sodium/Iodide Symporter (NIS), SLC5A5 (gene 6528). As to the kind of experiment: CPHEA_Stoker_NIS_Inhibition_RAIU: CPHEA's Radioactive Iodide Uptake (RAIU) Assay for Sodium/Iodide Symporter (NIS) Inhibition, Stoker and Laws Labs (AID 2283841). A digest of the protocol:
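Iodide uptake through human NIS is measured in an engineered HEK293T line. Cells take up 125I (329pM final) for 2 hours at room temperature alongside chemicals at 0.001–100uM. Retained radioactivity is counted, and the signal is expressed against DMSO controls.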
On to `C=C(C)[C@H]1Cc2c(ccc3c2O[C@@H]2COc4cc(OC)c(OC)cc4[C@@H]2C3=O)O1`, for which the AC50 is 0.0708 µM (active).

On to `CCOP(=S)(OCC)SCCSCC`, for which the outcome was inactive.

Consider `CCC(=O)Nc1ccc(Cl)c(Cl)c1`, for which the outcome was inactive.

As to `CCOP(=S)(OCC)Oc1ccc([N+](=O)[O-])cc1`, the outcome was inactive.

As to `CSC1=N[C@@](C)(c2ccccc2)C(=O)N1Nc1ccccc1`, the result was inactive.

In the case of `Nc1c(Cl)cc([N+](=O)[O-])cc1Cl`, the result was inactive.

`CSc1nc(NC(C)C)nc(NC(C)C)n1`: the outcome was inactive.

With `COc1cccc(C(=O)NN(C(=O)c2cc(C)cc(C)c2)C(C)(C)C)c1C`, the AC50 is 15.8 µM (active).

For the molecule `CCCCOC(=O)[C@@H](C)Oc1ccc(Oc2ccc(C#N)cc2F)cc1`, the outcome was inactive.

Regarding `CCCSP(=O)(OCC)Oc1ccc(Br)cc1Cl` (configuration not stated), the outcome was inactive.

Turning to `FC(F)C(F)(F)OCC(Cn1cncn1)c1ccc(Cl)cc1Cl` (configuration not stated), the result was inactive.

`CC[C@H](C)[C@H]1O[C@]2(C=C[C@@H]1C)C[C@@H]1C[C@@H](C/C=C(\C)[C@@H](O[C@H]3C[C@H](OC)[C@@H](O[C@H]4C[C@H](OC)[C@@H](NC)[C@H](C)O4)[C@H](C)O3)[C@@H](C)/C=C/C=C3\CO[C@@H]4[C@H](O)C(C)=C[C@@H](C(=O)O1)[C@]34O)O2`: the AC50 is 13.3 µM (active).

Turning to `CC(COc1ccc(Oc2ccccc2)cc1)Oc1ccccn1` (configuration not stated), the result was inactive.

With `CON=C(C(=O)OC)c1ccccc1CON=C(C)c1cccc(C(F)(F)F)c1`, the AC50 was 2.05 µM (active).

On to `CCCOCC(=Nc1ccc(Cl)cc1C(F)(F)F)n1ccnc1`, for which the AC50 was 29 µM (active).

With `CCC(CC)Nc1c([N+](=O)[O-])cc(C)c(C)c1[N+](=O)[O-]`, the result was inactive.

`C#CCC1=C(C)C(OC(=O)C2C(C=C(C)C)C2(C)C)CC1=O` (configuration not stated): the AC50 is 47.5 µM (active).

As for `CCOP(=S)(OCC)Oc1ccc2c(C)c(Cl)c(=O)oc2c1`, the AC50 is 9.92 µM (active).

Regarding `COP(=O)(OC)OC(Br)C(Cl)(Cl)Br` (configuration not stated), the outcome was inactive.

Turning to `CC(C)N(C(=O)SCC(Cl)=C(Cl)Cl)C(C)C`, the AC50 is 21.1 µM (active).

For the molecule `CC1(C(=O)Nc2ccc(O)c(Cl)c2Cl)CCCCC1`, the outcome was inactive.

`C[Si](Cn1cncn1)(c1ccc(F)cc1)c1ccc(F)cc1`: the result was inactive.

Turning to `O=[N+]([O-])c1cc(C(F)(F)F)c(Cl)c([N+](=O)[O-])c1Nc1ncc(C(F)(F)F)cc1Cl`, the AC50 is 6.41 µM (active).

Turning to `CCOC(=O)COc1cc(-c2nn(C)c(OC(F)F)c2Cl)c(F)cc1Cl`, the outcome was inactive.

As to `CCOP(=S)(OCC)OC(Cl)C(Cl)(Cl)Cl` (configuration not stated), the outcome was inactive.

For `N#CSCSC#N`, the AC50 is 18.3 µM (active).

In the case of `CCCCN(CC)c1c([N+](=O)[O-])cc(C(F)(F)F)cc1[N+](=O)[O-]`, the outcome was inactive.

With `CCOP(=S)(Oc1cnc(C(C)(C)C)nc1)OC(C)C` (configuration not stated), the result was inactive.

On to `Cc1cc(C2CC2)nc(Nc2ccccc2)n1`, for which the AC50 is 44 µM (active).

On to `CCCCSP(=O)(SCCCC)SCCCC`, for which the outcome was inactive.

On to `CC(C)=CC1C(C(=O)OCN2C(=O)C3=C(CCCC3)C2=O)C1(C)C` (configuration not stated), for which the AC50 was 32.9 µM (active).

Tested on in the next experiment: not listed separately
Description: CPHEA_Stoker_NIS_Cytotoxicity: Cytotoxicity Assessment for CPHEA's Radioactive Iodide Uptake (RAIU) Assay for Sodium/Iodide Symporter (NIS) Inhibition, Stoker and Laws Labs (AID 2283897).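 For AC50: active means loss of ATP signal versus DMSO meaning cytotoxicity.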 The essentials:
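ATP luminescence (Cell Titer Glo) measured viability, with loss of signal normalized to DMSO controls. Cells: hNIS-HEK293T-EPA, seeded 40 hours prior. Dosing: 0.001–100uM, 2 hours, room temperature, uptake buffer pH 7.4.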
Take `C=C(C)[C@H]1Cc2c(ccc3c2O[C@@H]2COc4cc(OC)c(OC)cc4[C@@H]2C3=O)O1`: the outcome was inactive.

Take `CCOP(=S)(OCC)SCCSCC`: the outcome was inactive.

For `CCC(=O)Nc1ccc(Cl)c(Cl)c1`, the outcome was inactive.

As to `CCOP(=S)(OCC)Oc1ccc([N+](=O)[O-])cc1`, the result was inactive.

For the molecule `CSC1=N[C@@](C)(c2ccccc2)C(=O)N1Nc1ccccc1`, the result was inactive.

With `Nc1c(Cl)cc([N+](=O)[O-])cc1Cl`, the outcome was inactive.

On to `CSc1nc(NC(C)C)nc(NC(C)C)n1`, for which the outcome was inactive.

Consider `COc1cccc(C(=O)NN(C(=O)c2cc(C)cc(C)c2)C(C)(C)C)c1C`, for which the outcome was inactive.

For the molecule `CCCCOC(=O)[C@@H](C)Oc1ccc(Oc2ccc(C#N)cc2F)cc1`, the outcome was inactive.

With `CCCSP(=O)(OCC)Oc1ccc(Br)cc1Cl` (configuration not stated), the result was inactive.

In the case of `FC(F)C(F)(F)OCC(Cn1cncn1)c1ccc(Cl)cc1Cl` (configuration not stated), the outcome was inactive.

Turning to `CC[C@H](C)[C@H]1O[C@]2(C=C[C@@H]1C)C[C@@H]1C[C@@H](C/C=C(\C)[C@@H](O[C@H]3C[C@H](OC)[C@@H](O[C@H]4C[C@H](OC)[C@@H](NC)[C@H](C)O4)[C@H](C)O3)[C@@H](C)/C=C/C=C3\CO[C@@H]4[C@H](O)C(C)=C[C@@H](C(=O)O1)[C@]34O)O2`, the AC50 was 23 µM (active).

On to `CC(COc1ccc(Oc2ccccc2)cc1)Oc1ccccn1` (configuration not stated), for which the outcome was inactive.

As for `CON=C(C(=O)OC)c1ccccc1CON=C(C)c1cccc(C(F)(F)F)c1`, the outcome was inactive.

Regarding `CCCOCC(=Nc1ccc(Cl)cc1C(F)(F)F)n1ccnc1`, the AC50 is 38.1 µM (active).

`CCC(CC)Nc1c([N+](=O)[O-])cc(C)c(C)c1[N+](=O)[O-]`: the result was inactive.

With `C#CCC1=C(C)C(OC(=O)C2C(C=C(C)C)C2(C)C)CC1=O` (configuration not stated), the outcome was inactive.

Take `CCOP(=S)(OCC)Oc1ccc2c(C)c(Cl)c(=O)oc2c1`: the AC50 is 27.7 µM (active).

In the case of `COP(=O)(OC)OC(Br)C(Cl)(Cl)Br` (configuration not stated), the outcome was inactive.

`CC(C)N(C(=O)SCC(Cl)=C(Cl)Cl)C(C)C`: the AC50 is 39.8 µM (active).

In the case of `CC1(C(=O)Nc2ccc(O)c(Cl)c2Cl)CCCCC1`, the outcome was inactive.

As to `C[Si](Cn1cncn1)(c1ccc(F)cc1)c1ccc(F)cc1`, the outcome was inactive.

Consider `O=[N+]([O-])c1cc(C(F)(F)F)c(Cl)c([N+](=O)[O-])c1Nc1ncc(C(F)(F)F)cc1Cl`, for which the AC50 is 19.6 µM (active).

Regarding `CCOC(=O)COc1cc(-c2nn(C)c(OC(F)F)c2Cl)c(F)cc1Cl`, the result was inactive.

Take `CCOP(=S)(OCC)OC(Cl)C(Cl)(Cl)Cl` (configuration not stated): the result was inactive.

Turning to `N#CSCSC#N`, the AC50 was 41.4 µM (active).

As for `CCCCN(CC)c1c([N+](=O)[O-])cc(C(F)(F)F)cc1[N+](=O)[O-]`, the outcome was inactive.

`CCOP(=S)(Oc1cnc(C(C)(C)C)nc1)OC(C)C` (configuration not stated): the outcome was inactive.

Turning to `Cc1cc(C2CC2)nc(Nc2ccccc2)n1`, the result was inactive.

For the molecule `CCCCSP(=O)(SCCCC)SCCCC`, the result was inactive.

Consider `CC(C)=CC1C(C(=O)OCN2C(=O)C3=C(CCCC3)C2=O)C1(C)C` (configuration not stated), for which the half-maximal activity concentration (AC50) was 35.4 µM (active).
